Source: PubChem (The Scripps Research Institute Molecular Screening Center)
Shown are actives, neighbours in structure and some others; about 0.9% of the full set was active somewhere.
SRC3 TRFRET art: flags TR-FRET format artefacts in PPARgamma SRC-3 recruitment agonist screen. TR-FRET artefact counter-screen, PPARgamma/SRC-3 format; hits give high values. TR-FRET ratio at 8 µM. 0.39% of 99,000 active; in the data active means TR-FRET ratio above about 2000
PPARg SRC-2 ag: promotes SRC-2 coactivator recruitment by human PPARgamma. P37231. AID 1032. 0.34% of 200,000 active. PPARgamma LBD-SRC-2 recruitment, biochemical. activation, % at 8 µM;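 further: 0% = vehicle and 100% = reference agonist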
PPARg SRC3 recr: promotes SRC-3 coactivator recruitment by human PPARgamma. P37231. activation, % at 8 µM. biochemical PPARgamma/SRC-3 coactivator recruitment assay. AID 731. 0.26% of 200,000 active; in the data active means activation above about 23%;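 further: 0% = DMSO and 100% = reference agonist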
SRC2 TRFRET art: flags TR-FRET format artefacts in PPARgamma SRC-2 recruitment agonist screen; TR-FRET ratio at 8 µM; 0.4% of 200,000 active; AID 1049; TR-FRET artefact counter-screen; hits give high values; in the data active means TR-FRET ratio above about 2000
PPARg SRC-1 ag: PPARgamma-driven SRC-1 recruitment agonism. P37231. PPARgamma-SRC-1 coactivator recruitment biochemical assay. activation, % at 8 µM. 0.41% of 200,000 active; in the data active means activation above about 19%;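 further: 0% = DMSO and 100% = reference agonist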
SRC1 TRFRET art: counter-screen for PPARgamma SRC-1 recruitment agonists: TR-FRET artefact. TR-FRET detection artefact counter-screen, emission ratio; hits give high values. TR-FRET ratio at 8 µM. 0.34% of 99,000 active. AID 1051; in the data active means TR-FRET ratio above about 2300
PPARg SRC2 conf: human PPARgamma SRC-2 recruitment agonism, confirmation; AID 1297; shares compounds with PPARg SRC3 recr; 52% of 790 active; biochemical SRC-2 recruitment by PPARgamma; activation, % at 8 µM;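 further: 0% = vehicle alone and 100% = reference agonist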
PPARg SRC1 conf: confirmation of agonists of SRC-1 recruitment by human PPARgamma; shares compounds with PPARg SRC3 recr; PPARgamma–SRC-1 coactivator recruitment biochemical assay; activation, % at 8 µM; 43% of 790 active; in the data active means activation above about 20%;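 further: 0% = vehicle wells and 100% = reference agonist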
PPARg SRC3 conf: confirmation of agonists of SRC-3 recruitment by human PPARgamma; activation, % at 8 µM; biochemical PPARgamma-SRC-3 coactivator recruitment, agonist mode; AID 1301; shares compounds with PPARg SRC3 recr; 29% of 790 active; in the data active means activation above about 24%;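 further: 0% = vehicle wells and 100% = reference agonist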
* = called active by the depositor; nt = no result shown. Unless noted, no stated cut-off is given here; in the data, active means activation above about 22%; inactive means the rest.

SMILES	SRC3 TRFRET art	PPARg SRC-2 ag	PPARg SRC3 recr	SRC2 TRFRET art	PPARg SRC-1 ag	SRC1 TRFRET art	others
O=C(Cc1cccs1)NCCSc1c(-c2ccc(Cl)cc2)[nH]c2ccccc12	7221*	20	54*	5424*	28*	3752*	PPARg SRC2 conf=26*;PPARg SRC1 conf=32*;PPARg SRC3 conf=41*
COC(=O)c1cc2ccccn2c2c(C(=O)OC)c(C(=O)OC)cc1-2	nt	6	3	1669	9	nt
Cc1ccc2cc(C#N)c(N3CCCN(C(=O)C4CCCO4)CC3)nc2c1 (stereo not drawn)	nt	1	-4	1481	-2	nt
CN(C)c1ccc(/C=C/c2ccc3c4ccccc4ccc3[n+]2-c2ccccc2)cc1	2137*	49*	28*	2446*	47*	2287	PPARg SRC2 conf=30*;PPARg SRC1 conf=20*;PPARg SRC3 conf=23
COc1cc2oc(=O)cc(C)c2c(OC)c1OC	1792	3	2	1448	6	1724
O=C(Nc1cccnc1)c1sc(Nc2ccccc2)nc1-c1ccccc1	3330*	55*	42*	2618*	48*	3708*	PPARg SRC2 conf=79*;PPARg SRC1 conf=59*;PPARg SRC3 conf=54*
CCSC1=N/C(=C\c2ccc(OC)cc2)C(=O)N1	1829	-2	8	1665	8	1935
COC(=O)c1sccc1-c1ccc(/C=N/OC(=O)c2ccccc2)o1	nt	56*	47*	2291*	31*	nt	PPARg SRC2 conf=56*;PPARg SRC1 conf=49*;PPARg SRC3 conf=40*
CCOc1ccc(/C=N/O)cc1	nt	-3	2	1443	-3	nt
COc1cccc(Nc2nc(-c3sc(NC(=O)c4ccccc4)nc3C)cs2)c1	nt	15	27*	1767	13	nt	PPARg SRC2 conf=42*;PPARg SRC1 conf=26*;PPARg SRC3 conf=19
CN(C)c1ccc(N=C/C=C2/N(C)c3ccccc3C2(C)C)cc1	2085*	32*	17	2099*	28*	2167	PPARg SRC2 conf=13;PPARg SRC1 conf=12;PPARg SRC3 conf=8
Cc1ccc[n+](C2C(c3ccc([N+](=O)[O-])cc3)C(C#N)=C([S-])NC2(O)C2CC2)c1 (stereo not drawn)	1454	4	1	1527	6	1755
COc1cccc(Nc2nnc(SCC3CCCCO3)s2)c1 (stereo not drawn)	1663	-1	7	2017*	-4	1883
Cc1ccc2[nH]c(C)cc(=S)c2c1	2534*	38*	22	2363*	26*	2798*	PPARg SRC2 conf=4;PPARg SRC1 conf=7;PPARg SRC3 conf=5
COc1ccc(OC)c(-n2c(=S)[nH]c3cc(C(=O)N(C)Cc4ccccc4)ccc3c2=O)c1	1626	3	0	1543	7	1860
Cc1cc2c(cc(C(=O)OC(C(=O)NCc3ccco3)C(C)C)n2C)o1 (stereo not drawn)	nt	10	1	1764	-4	nt
O=C(CSc1nc2scc(-c3ccco3)c2c(=O)n1-c1ccccc1)N1CCOCC1	nt	35*	37*	2021*	23*	nt	PPARg SRC2 conf=26*;PPARg SRC1 conf=21*;PPARg SRC3 conf=19
CCNc1nnc(CCn2nc(C)c(Br)c2C)s1	1593	-10	-2	1613	-2	1799
Cc1ccccc1-n1c(C)cc(/C=N/NC(=O)c2ccncc2)c1C	nt	-6	-6	1379	-4	nt
CNC(=S)N1N=C(c2ccc(Br)cc2)CC1c1ccc(OC)cc1 (stereo not drawn)	2788*	18	21	2412*	23*	2835*	PPARg SRC2 conf=37*;PPARg SRC1 conf=30*;PPARg SRC3 conf=21
O=C(O)/C=C/C(=O)Nc1ccc(-c2ccccc2)cc1	1664	6	4	1729	1	1956
Cc1ccc(NC(=O)/C(=C/c2cccc([N+](=O)[O-])c2)NC(=O)C2CCCCC2)c(C)c1	nt	-1	5	1516	-5	nt
S=c1nc(-c2cc(Cl)ccc2Cl)[nH][nH]1	2092*	27*	15	2272*	20	2654*	PPARg SRC2 conf=24*;PPARg SRC1 conf=19;PPARg SRC3 conf=17
O=C(COC(=O)c1ccc(S(=O)(=O)N2CCOCC2)cc1)Nc1nc(-c2ccccc2)cs1	nt	5	-2	1618	0	nt
CC(C)c1ccc2[nH]c3nc(SCC(=O)N4CCOCC4)nnc3c2c1	1355	-3	0	1522	-3	1561
SMILES	SRC3 TRFRET art	PPARg SRC-2 ag	PPARg SRC3 recr	SRC2 TRFRET art	PPARg SRC-1 ag	SRC1 TRFRET art	others
CCC1(C)Cc2c(C#N)c(N)sc(=S)c2CO1 (stereo not drawn)	nt	13	27*	1619	12	nt	PPARg SRC2 conf=6;PPARg SRC1 conf=8;PPARg SRC3 conf=7
Cn1ccnc1SCC(=O)Nc1cccc(S(=O)(=O)N2CCCCCC2)c1	1653	6	6	1896	7	1996
C=CCn1c(=S)[nH]c2scc(-c3ccc(C)o3)c2c1=O	2146*	15	24*	2125*	25*	2448*	PPARg SRC2 conf=21;PPARg SRC1 conf=15;PPARg SRC3 conf=16
Nc1ccc(O)c2c1C(=O)c1ccccc1C2=O	2307*	32*	21	2073*	24*	2546*	PPARg SRC2 conf=17;PPARg SRC1 conf=11;PPARg SRC3 conf=10
Oc1ccc(N=Cc2ccc(-c3cccs3)s2)cc1	nt	26*	24	1957	37*	nt	PPARg SRC2 conf=53*;PPARg SRC1 conf=46*;PPARg SRC3 conf=30*
O=C(CCCn1c(=S)[nH]c2cc3c(cc2c1=O)OCO3)N1CCN(c2ccccc2F)CC1	nt	5	-1	1568	-1	nt
O=C(Nc1nc(-c2ccc(Cl)cc2)cs1)NC1CCCCC1	1599	0	-4	1577	3	1682
CN1CCC/C1=C/C=C1\SC(=S)NC1=O	1794	24*	11	1675	14	2166	PPARg SRC2 conf=1;PPARg SRC1 conf=3;PPARg SRC3 conf=3
C=CCn1c(-c2cccc(Cl)c2)n[nH]c1=S	nt	20	28*	2008*	25*	nt	PPARg SRC2 conf=20;PPARg SRC1 conf=14;PPARg SRC3 conf=13
CCOc1ccc(/C(O)=C2\C(=O)C(=O)N(c3cc(C)on3)C2c2ccccc2OC)cc1 (stereo not drawn)	nt	34*	42*	2300*	27*	nt	PPARg SRC2 conf=36*;PPARg SRC1 conf=31*;PPARg SRC3 conf=22
Cc1ccc(-c2nnc(SCC(=O)N/N=C/c3ccc(C)s3)n2-c2ccc(C)cc2)cc1	1721	6	1	1713	2	1915
O=C(Nc1ccccc1F)c1ccc(-n2cncn2)nc1	nt	23*	10	1617	1	nt	PPARg SRC2 conf=6;PPARg SRC1 conf=5;PPARg SRC3 conf=3
N#Cc1ccc(-c2ccc(F)cc2)nc1SCC(=O)Nc1sc2c(c1C#N)CCC2	nt	2	9	1696	20*	nt	PPARg SRC2 conf=21;PPARg SRC1 conf=10;PPARg SRC3 conf=10
CC(C)(O)C#Cc1ccc(CN2CCCC(CO)(Cc3cccc(Cl)c3)C2)cc1 (stereo not drawn)	1427	-4	-1	1371	5	1564
O=S(=O)(Nc1nc2ccccc2nc1Nc1ccc2c(c1)OCO2)c1ccc(F)cc1	1721	1	7	1646	5	1728
Cc1ccccc1NC(=O)c1c(C)nc(SCC(=O)OCc2ccccc2)c(C#N)c1-c1ccc(F)cc1	1628	-2	-5	1588	1	1564
COC(=O)c1c(NC(=O)Cc2ccccc2)sc(C)c1C	nt	-1	-8	1586	-4	nt
O=C(CNC1CCCC1)Nc1ccc(N2CCCCCC2)cc1	1650	8	6	1860	20*	1797	PPARg SRC2 conf=1;PPARg SRC1 conf=0;PPARg SRC3 conf=1
CCOc1cccc(C2C(C(=O)c3ccc(C)o3)=C(O)C(=O)N2Cc2ccncc2)c1 (stereo not drawn)	nt	7	5	1504	13	nt
Cc1cc([N+](=O)[O-])nn1CC(=O)NCCc1c[nH]c2ccccc12	1489	-2	4	1457	-3	1925
CCOC(=O)CSc1cc(=O)n(CC)c2ccccc12	nt	36*	32*	2136*	28*	nt	PPARg SRC2 conf=27*;PPARg SRC1 conf=17;PPARg SRC3 conf=19
COCC(=O)NCc1ccc2c(c1)cc(C)n2C	1649	6	0	1821	6	1864
